PubChem BioAssay (EPA / NIEHS)
Calls of active or inactive are those of the source. Rule for the calls: active = hit-call score of the fitted dose curve at least 0.9, where 1 is the maximum; inactive = score below 0.9.

Experiments:
[1] = ATG_M_61_CIS: Attagene CIS-FACTORIAL HepG2 Assay for M61 Transcription Factor (Internal Marker) (AID 2282937); conditions: HepG2 Attagene CIS-FACTORIAL M61 internal marker reporter; actives raise or lower the signal
Outline: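 Background-control endpoint: HepG2 cells with cis-regulated reporter constructs, 24 h exposure, reporter mRNA detected via fluorescent primer extension and capillary electrophoresis; values from bidirectional fitting with DMSO baseline.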

[2] = ATG_EGR_CIS: Attagene CIS-FACTORIAL HepG2 Assay for human Early Growth Response 1 (EGR1) (AID 2282938); conditions: HepG2 Attagene CIS-FACTORIAL EGR reporter mRNA; actives raise or lower the signal
Outline: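 Endpoint derived by bidirectional fitting versus DMSO vehicle. Method: cis-promoter reporter units transfected into HepG2, 24 h dosing, RNA isolation, RT-PCR with 6-FAM primer extension and HpaI digestion, then capillary electrophoresis fluorescence detection.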

[3] = ATG_M_19_CIS: Attagene CIS-FACTORIAL HepG2 Assay for M19 Transcription Factor (Internal Marker) (AID 2282939); conditions: HepG2 Attagene CIS-FACTORIAL M19 internal marker reporter; actives raise or lower the signal
Outline: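 In this multiplexed cell assay, transiently transfected HepG2 reporter units report endogenous transcription-factor activity; after 24 hours of treatment, labelled reporter cDNA fragments are quantified by capillary electrophoresis and fitted bidirectionally against DMSO.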

[4] = ATG_Ets_CIS: Attagene CIS-FACTORIAL HepG2 Assay for human Erythroblast Transformation Specific (ETS) (AID 2282941); conditions: HepG2 ETS cis-reporter transcription, actives raise or lower the signal
Outline: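 Bidirectional fit versus DMSO of reporter mRNA signal, detected by RT-PCR and capillary electrophoresis in HepG2 cells transiently transfected with cis-element reporters and dosed 24 h.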

[5] = biological target: Hepatocyte nuclear factor 3-beta (Homo sapiens) (UniProt Q9Y261); assay: ATG_FoxA2_CIS: Attagene CIS-FACTORIAL HepG2 Assay for human Forkhead box A2 (FOXA2) (AID 2282942); conditions: HepG2 cis-reporter transcription factor activity, 24 h; actives raise or lower the signal
Hepatocyte nuclear factor 3-beta (Homo sapiens), sequence (Q9Y261 whole entry, looked up): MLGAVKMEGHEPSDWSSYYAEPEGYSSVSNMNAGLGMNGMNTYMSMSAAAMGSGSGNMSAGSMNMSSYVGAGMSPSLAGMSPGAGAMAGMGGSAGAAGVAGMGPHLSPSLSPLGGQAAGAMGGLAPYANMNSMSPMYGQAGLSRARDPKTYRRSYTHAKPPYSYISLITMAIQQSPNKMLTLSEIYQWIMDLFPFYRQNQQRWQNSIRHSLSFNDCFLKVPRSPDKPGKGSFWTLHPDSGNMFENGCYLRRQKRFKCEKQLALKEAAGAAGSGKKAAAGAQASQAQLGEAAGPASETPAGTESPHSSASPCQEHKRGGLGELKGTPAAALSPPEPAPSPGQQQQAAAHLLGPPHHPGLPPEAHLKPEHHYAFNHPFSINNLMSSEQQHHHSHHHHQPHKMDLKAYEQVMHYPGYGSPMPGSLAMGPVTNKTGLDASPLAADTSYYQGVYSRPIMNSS
Outline: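 Measured: reporter mRNA induction or loss in HepG2 transiently carrying multiple cis-regulated reporter units, 24 h after dosing. Quantified by RT-PCR plus capillary electrophoresis, normalised to DMSO.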

[6] = ATG_FoxO_CIS: Attagene CIS-FACTORIAL HepG2 Assay for human Forkhead box O (FoxO) (AID 2282943); conditions: HepG2 Attagene cis-reporter, FoxO element, mRNA; actives raise or lower the signal
Outline: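 HepG2 cells transiently transfected with cis-element-driven reporter units report endogenous FoxO activity. After 24 h chemical exposure, reporter mRNA quantified by RT-PCR, fluorescent labeling, HpaI digestion and capillary electrophoresis; bidirectional fit versus DMSO.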

[7] = ATG_GLI_CIS: Attagene CIS-FACTORIAL HepG2 Assay for human Zinc Finger Protein GLI1 (AID 2282945); conditions: HepG2, Attagene cis-factorial reporter mRNA, GLI element; actives raise or lower the signal
Outline: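 Transiently transfected HepG2 cells report endogenous transcription factor activity via cis-element-driven reporter units. After 24 h compound exposure, reporter mRNA was measured by RT-PCR with capillary electrophoresis; bidirectional fitting against DMSO baseline.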

[8] = biological target: Bile acid receptor (Homo sapiens) (UniProt Q96RI1); assay: ATG_IR1_CIS: Attagene CIS-FACTORIAL HepG2 Assay for human Nuclear Receptor Subfamily 1 Group H Member 4 (NR1H4), IR1 submotif (AID 2282946); conditions: IR1 reporter transcription, actives raise or lower the signal
Bile acid receptor (Homo sapiens), sequence (Q96RI1 whole entry, looked up): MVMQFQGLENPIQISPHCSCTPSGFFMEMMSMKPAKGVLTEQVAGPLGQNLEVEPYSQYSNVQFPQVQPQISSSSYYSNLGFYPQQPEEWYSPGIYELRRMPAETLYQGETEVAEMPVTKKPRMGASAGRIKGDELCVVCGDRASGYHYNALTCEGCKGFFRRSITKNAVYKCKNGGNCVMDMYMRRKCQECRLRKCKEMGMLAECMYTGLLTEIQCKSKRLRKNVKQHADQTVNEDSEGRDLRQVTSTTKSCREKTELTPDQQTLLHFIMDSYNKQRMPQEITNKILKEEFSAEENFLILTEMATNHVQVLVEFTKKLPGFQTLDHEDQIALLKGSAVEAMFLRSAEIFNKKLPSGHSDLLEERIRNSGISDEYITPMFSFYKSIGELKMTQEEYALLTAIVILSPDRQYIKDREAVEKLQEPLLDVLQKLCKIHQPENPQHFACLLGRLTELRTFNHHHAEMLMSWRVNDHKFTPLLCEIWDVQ
Outline: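 Fluorescence of capillary-separated, HpaI-digested RT-PCR reporter products gave IR1-element mRNA induction in HepG2 cells 24 h after dosing. Endogenous transcription factors drove the cis-regulated reporters; activity was fitted bidirectionally against DMSO.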

[9] = ATG_ISRE_CIS: Attagene CIS-FACTORIAL HepG2 Assay for human Interferon Regulatory Factor 1 (IRF1) binding to an Interferon-Stimulated Response Element (ISRE) (AID 2282948); conditions: HepG2 ISRE cis-reporter (Attagene), mRNA transcription readout; actives raise or lower the signal
Outline: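 Uses HepG2 liver cells transfected with cis-regulated reporters and measures mRNA 24 h post-dosing through RT-PCR, primer-extension labelling and capillary electrophoresis, with DMSO as negative control.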

[10] = ATG_M_32_CIS: Attagene CIS-FACTORIAL HepG2 Assay for M32 Transcription Factor (Internal Marker) (AID 2282949); conditions: HepG2 Attagene cis-factorial M32 reporter, mRNA; actives raise or lower the signal;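 note: background control marker of the multiplexed CIS panel rather than a real target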
Outline: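 HepG2 transfectants (cis-regulated reporter transcription units) dosed 24 h. Reporter mRNA by RT-PCR plus CE, analysed as gain or loss relative to DMSO.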

[11] = ATG_M_06_CIS: Attagene CIS-FACTORIAL HepG2 Assay for M06 Transcription Factor (Internal Marker) (AID 2282950); conditions: HepG2 Attagene CIS-FACTORIAL M06 internal marker reporter; actives raise or lower the signal
Outline: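 One of many multiplexed endpoints: HepG2 reporter mRNA after 24 h dosing, detected by RT-PCR and capillary electrophoresis fluorescence; gain or loss of signal analysed against DMSO.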

[12] = biological target: Hypoxia-inducible factor 1-alpha (Homo sapiens) (UniProt Q16665); assay: ATG_HIF1a_CIS: Attagene CIS-FACTORIAL HepG2 Assay for human Hypoxia Inducible Factor 1 (HIF1A) (AID 2282951); conditions: HepG2 Attagene cis-factorial HIF1a reporter transcription; actives raise or lower the signal
Hypoxia-inducible factor 1-alpha (Homo sapiens), sequence (Q16665 whole entry, looked up): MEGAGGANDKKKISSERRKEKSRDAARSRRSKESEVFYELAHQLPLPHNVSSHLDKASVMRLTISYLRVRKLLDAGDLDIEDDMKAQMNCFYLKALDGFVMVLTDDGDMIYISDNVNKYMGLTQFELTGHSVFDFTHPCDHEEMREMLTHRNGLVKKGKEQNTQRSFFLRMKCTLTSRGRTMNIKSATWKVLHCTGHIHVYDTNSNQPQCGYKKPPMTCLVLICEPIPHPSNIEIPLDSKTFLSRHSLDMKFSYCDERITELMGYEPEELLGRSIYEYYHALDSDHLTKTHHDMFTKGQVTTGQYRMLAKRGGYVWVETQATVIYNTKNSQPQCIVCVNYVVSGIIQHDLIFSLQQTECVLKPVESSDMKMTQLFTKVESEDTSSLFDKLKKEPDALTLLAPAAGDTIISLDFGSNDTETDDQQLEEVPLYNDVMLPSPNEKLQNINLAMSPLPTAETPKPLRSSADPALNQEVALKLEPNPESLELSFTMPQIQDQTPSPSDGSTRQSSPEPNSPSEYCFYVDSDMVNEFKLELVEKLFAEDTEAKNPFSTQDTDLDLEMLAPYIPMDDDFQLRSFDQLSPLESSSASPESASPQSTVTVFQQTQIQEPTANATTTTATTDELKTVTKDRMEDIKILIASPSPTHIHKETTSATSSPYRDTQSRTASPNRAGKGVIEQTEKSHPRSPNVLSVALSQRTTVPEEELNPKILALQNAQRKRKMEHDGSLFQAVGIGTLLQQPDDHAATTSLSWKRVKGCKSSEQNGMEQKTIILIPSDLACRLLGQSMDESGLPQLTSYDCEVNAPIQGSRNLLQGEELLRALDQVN
Outline: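 Dosed 24 h, transfected HepG2 cells yielded total RNA whose reporter transcripts were RT-PCR-amplified and sized by capillary electrophoresis using fluorescent labelling; DMSO defined baseline, with gain and loss of signal both fitted.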

[13] = biological target: Heat shock factor protein 1 (Homo sapiens) (UniProt Q00613); assay: ATG_HSE_CIS: Attagene CIS-FACTORIAL HepG2 Assay for human Heat Shock Transcription Factor 1 (HSE) (AID 2282953); conditions: HepG2 HSE cis-reporter, Attagene RNA transcription; actives raise or lower the signal
Heat shock factor protein 1 (Homo sapiens), sequence (Q00613 whole entry, looked up): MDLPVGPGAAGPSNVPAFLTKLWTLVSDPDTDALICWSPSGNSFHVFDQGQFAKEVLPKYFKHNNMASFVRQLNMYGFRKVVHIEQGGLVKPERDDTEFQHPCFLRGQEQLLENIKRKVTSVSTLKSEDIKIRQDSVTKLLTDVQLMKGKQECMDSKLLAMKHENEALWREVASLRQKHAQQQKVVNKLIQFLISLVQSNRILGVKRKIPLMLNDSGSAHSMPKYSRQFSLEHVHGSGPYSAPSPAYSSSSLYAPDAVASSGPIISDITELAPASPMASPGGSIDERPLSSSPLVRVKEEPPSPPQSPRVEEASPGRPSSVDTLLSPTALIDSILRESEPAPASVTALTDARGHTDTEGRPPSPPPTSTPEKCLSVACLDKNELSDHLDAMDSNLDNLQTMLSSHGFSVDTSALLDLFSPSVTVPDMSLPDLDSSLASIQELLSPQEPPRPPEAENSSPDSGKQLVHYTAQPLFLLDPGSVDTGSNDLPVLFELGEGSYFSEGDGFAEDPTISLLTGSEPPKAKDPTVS
Outline: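 Using HepG2 with transfected cis-driven reporter constructs, compound effects on endogenous factor activity are scored as reporter mRNA change at 24 h. Detection: RT-PCR, HpaI digestion, capillary electrophoresis; bidirectional fitting to DMSO.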

[14] = ATG_MRE_CIS: Attagene CIS-FACTORIAL HepG2 Assay for human Metal Responsive Element (MRE) (AID 2282954); conditions: HepG2 MRE cis-reporter transcription, Attagene multiplex; actives raise or lower the signal
Outline: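 Measured here is mRNA induction from an MRE cis-element reporter in HepG2 after 24 h, quantified by fluorescence of labelled RT-PCR products on capillary electrophoresis; gain- and loss-of-signal fits use DMSO as baseline.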

[15] = ATG_ERE_CIS: Attagene CIS-FACTORIAL HepG2 Assay for Estrogen Response Element (ERE) (AID 2282940); conditions: HepG2 ERE cis-reporter, Attagene RNA transcript; actives raise or lower the signal
Outline: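 Measuring endogenous transcription factor output, the assay doses transfected HepG2 cells for 24 hours and quantifies reporter transcripts by fluorescent RT-PCR and capillary electrophoresis, with DMSO as baseline.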

[16] = ATG_GATA_CIS: Attagene CIS-FACTORIAL HepG2 Assay for human GATA Binding Protein (AID 2282944); conditions: HepG2 GATA cis-element reporter, Attagene multiplex mRNA; actives raise or lower the signal
Outline: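 Measures endogenous transcription factor-driven reporter mRNA in HepG2 cells transiently carrying cis-regulated constructs. 24 h dosing; RNA via oligo(dT) reverse transcription, PCR, HpaI digestion, capillary electrophoresis; fitted relative to DMSO.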

[17] = ATG_GRE_CIS: Attagene CIS-FACTORIAL HepG2 Assay for human Glucocorticoid Response Elements (GRE) (AID 2282947); conditions: HepG2 GRE cis-reporter, Attagene multiplex mRNA; actives raise or lower the signal
Outline: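 Fluorescence intensity of reporter-specific cDNA fragments, separated by capillary electrophoresis, provides the signal. Constructs carry cis-regulating promoters in transiently transfected HepG2 liver cells; 24 h incubation; fitting is bidirectional against DMSO.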

[18] = biological target: Hepatocyte nuclear factor 6 (Homo sapiens) (UniProt Q9UBC0); assay: ATG_HNF6_CIS: Attagene CIS-FACTORIAL HepG2 Assay for human Hepatocyte Nuclear Factor 6 (HNF6) (AID 2282952); conditions: HepG2 Attagene cis-factorial HNF6 reporter transcription; actives raise or lower the signal
Hepatocyte nuclear factor 6 (Homo sapiens), sequence (Q9UBC0 whole entry, looked up, the tested form may be a part): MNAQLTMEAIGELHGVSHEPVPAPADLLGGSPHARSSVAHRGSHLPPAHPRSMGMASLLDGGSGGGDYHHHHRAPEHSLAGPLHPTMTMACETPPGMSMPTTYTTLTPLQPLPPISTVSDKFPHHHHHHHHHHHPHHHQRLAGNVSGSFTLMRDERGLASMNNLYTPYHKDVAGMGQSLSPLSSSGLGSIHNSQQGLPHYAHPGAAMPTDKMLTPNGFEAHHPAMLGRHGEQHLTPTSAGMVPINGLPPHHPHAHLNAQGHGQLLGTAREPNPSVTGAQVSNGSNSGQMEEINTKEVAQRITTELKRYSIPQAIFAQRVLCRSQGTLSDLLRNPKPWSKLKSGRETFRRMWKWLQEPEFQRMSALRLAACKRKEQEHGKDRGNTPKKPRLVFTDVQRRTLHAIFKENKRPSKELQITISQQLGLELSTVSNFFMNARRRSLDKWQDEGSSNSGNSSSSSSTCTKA
Outline: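 First, HepG2 cells were transfected with the multiplexed cis reporter library and dosed with chemical for 24 h. Next, RNA was reverse-transcribed, PCR-amplified and fluorescently labelled. Finally, HpaI-digested fragments were read by capillary electrophoresis.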

[19] = ATG_PBREM_CIS: Attagene CIS-FACTORIAL HepG2 Assay for human Phenobarbital-responsive Enhancer Module (PBREM) (AID 2282955); conditions: HepG2 PBREM cis-reporter, Attagene multiplexed transcription; actives raise or lower the signal
Outline: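 Transfected liver-derived HepG2 cells exposed 24 h; PBREM reporter transcript quantified via RT-PCR and capillary electrophoresis, with activity in either direction referenced to DMSO.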

Measured: outcome

Cc1cc(C)c(C)cc1C
not listed: [15] | [16] | [17] | [18] | [19]
inactive: all other assays above

CCCCCCCCc1ccc(Nc2ccc(CCCCCCCC)cc2)cc1
not listed: [8] | [10]
inactive: all other assays above

CNC(=S)NN
not listed: [8] | [9] | [19]
inactive: all other assays above

Cc1ccc(C2OC[C@@H]3OC(c4ccc(C)cc4)O[C@H]([C@H](O)CO)[C@@H]3O2)cc1 (stereo partly specified)
not listed: [1] | [19]
inactive: all other assays above

O=[N+]([O-])c1ccc(CO)cc1
not listed: [15] | [19]
inactive: all other assays above
